The source of these data is PubChem BioAssay (EPA / NIEHS).

Activity calls are given as the source filed them. The calls were made as follows: active = hit-call score of the fitted dose curve at least 0.9, where 1 is the maximum; inactive = score below 0.9.

What all share (conditions): mRNA level, 48 h; actives raise or lower the signal
Read-out in experiment [1]: Glutamate-cysteine ligase catalytic (GCLC), GCLC (gene 2729)
Kind of experiment: LTEA_HepaRG_GCLC: Life Technologies and Expression Analysis (LTEA) Assay for Glutamate-cysteine ligase catalytic (GCLC) using HepaRG (AID 2283498). The procedure, abridged: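 Differentiated human HepaRG cells, plated 48 h then switched to serum-free induction medium, were exposed in duplicate for 48 h to 8 half-log concentrations topping at 100 uM in 0.5% DMSO. GCLC mRNA was quantified by qRT-PCR against ACTB, GAPDH and POLR2A.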

Read-out in experiment [2]: growth arrest and DNA damage 45 (GADD45G), GADD45G (gene 10912)
Kind of experiment: LTEA_HepaRG_GADD45G: Life Technologies and Expression Analysis (LTEA) Assay for growth arrest and DNA damage 45 (GADD45G) using HepaRG (AID 2283499). The procedure, abridged: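 Human hepatic HepaRG line treated 48 h with chemicals (eight concentrations, half-log steps from 100 uM); transcript induction or repression of GADD45G scored by qRT-PCR versus DMSO vehicle.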

Read-out in experiment [3]: Glutamate-cysteine ligase regulatory (GCLM), GCLM (gene 2730)
Kind of experiment: LTEA_HepaRG_GCLM: Life Technologies and Expression Analysis (LTEA) Assay for Glutamate-cysteine ligase regulatory (GCLM) using HepaRG (AID 2283500). The gist of the method: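 Differentiated human HepaRG cells exposed 48 h in serum-free induction medium to 8-point half-log concentrations (top 100 uM, 0.5% DMSO), in duplicate. GCLM mRNA quantified by qRT-PCR, normalized to ACTB, GAPDH, POLR2A; bidirectional fitting versus DMSO.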

Read-out in experiment [4]: Glutathione S-transferase M3 (GSTM3), GSTM3 (gene 2947)
Kind of experiment: LTEA_HepaRG_GSTM3: Life Technologies and Expression Analysis (LTEA) Assay for Glutathione S-transferase M3 (GSTM3) using HepaRG (AID 2283501). The gist of the method:
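Changes in GSTM3 expression, an oxidative-stress marker, were scored by bidirectional curve fitting against 0.5% DMSO vehicle. Human HepaRG cultures received chemicals for 48 h in duplicate, highest concentration 100 uM with half-log dilutions.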

Read-out in experiment [5]: Heat shock 70 kDa protein 1 (HSPA1A), gene 3303
Kind of experiment: LTEA_HepaRG_HSPA1A: Life Technologies and Expression Analysis (LTEA) Assay for Heat shock 70 kDa protein 1 (HSPA1A) using HepaRG (AID 2283502). The gist of the method:
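Differentiated human HepaRG cells in serum-free induction medium were exposed in duplicate for 48 h to eight concentrations (top 100 uM, half-log steps, 0.5% DMSO). HSPA1A mRNA was quantified by qRT-PCR, normalized to ACTB, GAPDH and POLR2A, and fitted bidirectionally against DMSO.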

Read-out in experiment [6]: HGF (gene 3082)
Kind of experiment: LTEA_HepaRG_HGF: Life Technologies and Expression Analysis (LTEA) Assay for Hepatocyte Growth Facto (HGF) using HepaRG (AID 2283505). The gist of the method:
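Gain or loss of HGF mRNA in human HepaRG liver cells after 48 h chemical exposure; eight concentrations up to 100 uM with 0.5% DMSO vehicle, quantified by TaqMan qRT-PCR.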

Read-out in experiment [7]: Insulin Like Growth Factor 1 (IGF1), IGF1 (gene 3479)
Kind of experiment: LTEA_HepaRG_IGF1: Life Technologies and Expression Analysis (LTEA) Assay for Insulin Like Growth Factor 1 (IGF1) using HepaRG (AID 2283506). The gist of the method:
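Differentiated human HepaRG cells were dosed for 48 h in serum-free induction medium with 0.5% DMSO, eight half-log concentrations up to 100 uM, in duplicate. IGF1 mRNA was quantified by qRT-PCR normalized to ACTB, GAPDH, POLR2A; bidirectional fitting versus DMSO.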

Read-out in experiment [8]: Insulin-like growth factor-binding protein 1 (IGFBP1), IGFBP1 (gene 3484)
Kind of experiment: LTEA_HepaRG_IGFBP1: Life Technologies and Expression Analysis (LTEA) Assay for Insulin-like growth factor-binding protein 1 (IGFBP1) using HepaRG (AID 2283508). The gist of the method: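 mRNA induction or loss was quantified by qRT-PCR after 48 h chemical exposure of human HepaRG cells, with 0.5% DMSO as vehicle and baseline. Concentration-response over eight points up to 100 uM.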

Read-out in experiment [9]: Interleukin 6 (IL6), IL6 (gene 3569)
Kind of experiment: LTEA_HepaRG_IL6: Life Technologies and Expression Analysis (LTEA) Assay for Interleukin 6 (IL6) using HepaRG (AID 2283509). The gist of the method: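 Differentiated human HepaRG cells, plated 48 h then switched to serum-free induction medium, were exposed in duplicate for 48 h to eight half-log concentrations up to 100 uM in 0.5% DMSO. IL6 mRNA measured by qRT-PCR, normalized to ACTB/GAPDH/POLR2A.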

Read-out in experiment [10]: Interleukin 6 Receptor (IL6R), IL6R (gene 3570)
Kind of experiment: LTEA_HepaRG_IL6R: Life Technologies and Expression Analysis (LTEA) Assay for Interleukin 6 Receptor (IL6R) using HepaRG (AID 2283510).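 As to AC50: TaqMan qRT-PCR signal normalized to ACTB GAPDH and POLR2A housekeeping genes.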 The procedure, abridged:
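Differentiated human HepaRG cells, plated 48 h then switched to serum-free induction medium, were dosed in duplicate for 48 h at eight half-log concentrations up to 100 uM in 0.5% DMSO. IL6R mRNA quantified by qRT-PCR, normalized to ACTB/GAPDH/POLR2A; bidirectional fit versus DMSO.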

Read-out in experiment [11]: Potassium channel subfamily K member 1 (KCNK1), KCNK1 (gene 3775)
Kind of experiment: LTEA_HepaRG_KCNK1: Life Technologies and Expression Analysis (LTEA) Assay for Potassium channel subfamily K member 1 (KCNK1) using HepaRG (AID 2283511). The procedure, abridged: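 Differentiated human HepaRG cells in serum-free induction medium were exposed in duplicate for 48 h to 8 half-log concentrations up to 100 uM in 0.5% DMSO. KCNK1 mRNA was measured by TaqMan qRT-PCR, normalized to ACTB, GAPDH and POLR2A, and fitted bidirectionally versus DMSO.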

Read-out in experiment [12]: Keratin 19 (KRT19), KRT19 (gene 3880)
Kind of experiment: LTEA_HepaRG_KRT19: Life Technologies and Expression Analysis (LTEA) Assay for Keratin 19 (KRT19) using HepaRG (AID 2283512). The gist of the method:
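Gene-expression endpoint in the human liver line HepaRG after 48 h exposure to up to 100 uM test chemical with 0.5% DMSO vehicle; KRT19 mRNA by qRT-PCR, analyzed bidirectionally versus DMSO.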

Read-out in experiment [13]: JUN Transcription Factor, JUN (gene 3725)
Kind of experiment: LTEA_HepaRG_JUN: Life Technologies and Expression Analysis (LTEA) Assay for JUN Transcription Factor using HepaRG (AID 2283513). The procedure, abridged: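 Differentiated HepaRG cells were exposed to chemicals for 48 h in serum-free induction medium, 8 concentrations from 100 uM in half-log steps, 0.5% DMSO vehicle, in duplicate. JUN mRNA was quantified by TaqMan qRT-PCR, normalized to ACTB, GAPDH, POLR2A.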

Read-out in experiment [14]: Lipase C (LIPC), LIPC (gene 3990)
Kind of experiment: LTEA_HepaRG_LIPC: Life Technologies and Expression Analysis (LTEA) Assay for Lipase C (LIPC) using HepaRG (AID 2283514). The gist of the method: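 Differentiated human HepaRG cells in serum-free induction medium were exposed in duplicate for 48 h to eight concentrations (top 100 uM, half-log steps, 0.5% DMSO). LIPC mRNA was quantified by TaqMan qRT-PCR, normalized to ACTB, GAPDH and POLR2A, with bidirectional fitting versus DMSO.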

Read-out in experiment [15]: Lipoprotein lipase (LPL), LPL (gene 4023)
Kind of experiment: LTEA_HepaRG_LPL: Life Technologies and Expression Analysis (LTEA) Assay for Lipoprotein lipase (LPL) using HepaRG (AID 2283515). The gist of the method: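 Differentiated human HepaRG cells in serum-free induction medium were exposed in duplicate for 48 h to eight half-log concentrations (top 100 uM) in 0.5% DMSO. LPL mRNA was quantified by TaqMan qRT-PCR, normalized to ACTB, GAPDH and POLR2A.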

Read-out in experiment [16]: MicroRNA 122 (MIR122), gene 406906
Kind of experiment: LTEA_HepaRG_MIR122: Life Technologies and Expression Analysis (LTEA) Assay for MicroRNA 122 (MIR122) using HepaRG (AID 2283516). Also: the transcript read is the microRNA miR-122. The gist of the method:
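Differentiated human HepaRG cells were exposed 48 h in serum-free induction medium to eight half-log concentrations (top 100 uM, 0.5% DMSO). Transcript level was measured by TaqMan qRT-PCR, normalized to ACTB, GAPDH and POLR2A, and fitted bidirectionally versus DMSO.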

Read-out in experiment [17]: 3-Hydroxy-3-Methylglutaryl-CoA Synthase 2 (HMGCS2), HMGCS2 (gene 3158)
Kind of experiment: LTEA_HepaRG_HMGCS2: Life Technologies and Expression Analysis (LTEA) Assay for 3-Hydroxy-3-Methylglutaryl-CoA Synthase 2 (HMGCS2) using HepaRG (AID 2283504). The gist of the method:
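Expression of HMGCS2 in human HepaRG liver cells is measured by qRT-PCR 48 h after dosing (highest 100 uM, half-log series, 0.5% DMSO). Values come from bidirectional concentration-response fitting with DMSO as baseline.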

Read-out in experiment [18]: Intercellular Adhesion Molecule 1 (ICAM1), ICAM1 (gene 3383)
Kind of experiment: LTEA_HepaRG_ICAM1: Life Technologies and Expression Analysis (LTEA) Assay for Intercellular Adhesion Molecule 1 (ICAM1) using HepaRG (AID 2283507). The gist of the method:
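Gain or loss of transcript in HepaRG hepatic cells is quantified by qRT-PCR after 48 h chemical exposure (up to 100 uM, half-log steps), with DMSO as baseline.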

As for `Cc1cn([C@H]2C=C[C@@H](CO)O2)c(=O)[nH]c1=O`, the compound was classed as inactive in experiment [1], in [2], in [3], in experiment [4], in experiment [5] and in experiment [6]. For the same compound, the outcome in [7], in experiment [8], in experiment [9], in experiment [10], in experiment [11] and in [12] was inactive. Further, the outcome in experiment [13], in experiment [14], in [15] and in [16] was inactive.

Consider `CCc1nc(N)nc(N)c1-c1ccc(Cl)cc1`, for which the compound was classed as inactive in experiment [1], in experiment [3], in experiment [4], in experiment [5], in [9] and in [11]. The compound was classed as inactive in [13]. Further, the AC50 in [2] is 78.1 µM (active); in [17] it was 68.8 µM (active); in [6], 50 µM (active); in experiment [7], 11.8 µM (active); in [10], 26.7 µM (active); in experiment [12] it was 75.5 µM (active). The AC50 was 68.6 µM (active) in experiment [14], 75.1 µM (active) in [15] and 33.2 µM (active) in experiment [16].

For `CC(C)OC(=O)C(C)(C)Oc1ccc(C(=O)c2ccc(Cl)cc2)cc1`, the result in experiment [1], in experiment [2], in [3], in experiment [4], in experiment [5] and in [6] was inactive. For the same compound, the compound was called inactive in experiment [7], in experiment [18], in experiment [8], in [9], in [10] and in [11]. Also, the compound was classed as inactive in experiment [12], in [14], in experiment [15] and in [16].

In the case of `CC(=O)[C@@]1(O)CC[C@H]2[C@@H]3CCC4=CC(=O)CC[C@]4(C)[C@H]3CC[C@@]21C`, the outcome in experiment [1], in experiment [2], in experiment [3], in experiment [4], in experiment [5] and in experiment [6] was inactive. The compound was classed as inactive in experiment [7], in [8], in [9], in experiment [10], in experiment [11] and in experiment [12]. In addition, the result in [13], in [14], in [15] and in experiment [16] was inactive.
